Screening data deposited in PubChem BioAssay by several laboratories.
V-ATPase pH: yeast V-ATPase proton transport regulation by pHLuorin; actives 0.37% (n = 350,000); response, % at 10 µM; S. cerevisiae, pHLuorin cytosolic pH fluorescence; AID 504577; in the data active = response mostly above about 7.3%, no sharp cut-off; inactive = mostly below about 5.4%; also: actives read high
PERK inhibitor: blocks human PERK kinase; CHO PERK-DD fusion, SEAP luminescence translation reporter; inhibition, % at 5.6 µM; AID 1416; actives 0.17% (n = 220,000); Q9NZJ5;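 active = inhibition above the mean inhibition of all tested compounds plus 3 SD, set separately per screening campaign, cut at about 2.9% in these data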;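 also: PERK kinase domain activated by AP20187 dimerizer at 100 nM; 0% = DMSO with dimerizer and 100% = rapamycin at 8.4 µM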
NLRP3 yeast inh: blocks the NALP3 inflammasome reconstituted in yeast; Yeast reconstituted NLRP3/ASC/caspase-1, beta-gal luminescence, 24 h; inhibition, % at 10 µM; actives 0.39% (n = 330,000);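 active = inhibition of 50% or more; inactive = inhibition below 50%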;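 also: plate controls were induced DMSO wells for no effect and uninduced yeast grown without galactose for full effect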
CR mimetic SO: lowers age-related superoxide in aged yeast cells. superoxide response (% of plate mean), % at 10 µM. AID 2690. S. cerevisiae aged cells, superoxide DHE fluorescence; hits give low values. actives 0.18% (n = 330,000);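 active = superoxide response under a set limit, about three screen SD below normal, cut at about 65% in these data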;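 also: yeast aged for seven days with compound at 30 °C before DHE staining; 100% = average MFI of all compound-treated wells on the plate with controls excluded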
NALP1 inh: inhibitors of NALP1 inflammasome in yeast; S. cerevisiae NALP1/ASC/caspase-1 growth, X-gal OD620, 72 h; inhibition, % at 10 µM; actives 0.61% (n = 280,000); in the data active = inhibition mostly above about 24%, no sharp cut-off; inactive = mostly below about 32%
Rce1 inhib: blocks yeast Ras-converting enzyme. actives 0.27% (n = 290,000). calls only. yeast membranes, quenched prenylated peptide cleavage fluorescence. Q03530;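 active = fall in fluorescence gain of 50% or more versus controls, with final raw signal at or below 3038400; inconclusive = same 50% fall but final raw signal above 3038400; inactive = fall in fluorescence gain under 50%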;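 also: plate controls were neutral control wells for no effect and wells lacking membranes for full effect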
Starred values were filed as active, the others as inactive; i = inactive; ? = inconclusive; . = no result given; + = active, no number. The list is not random: actives were taken first. Their share in the collection is about 1.6%.

SMILES	V-ATPase pH	PERK inhibitor	NLRP3 yeast inh	CR mimetic SO	NALP1 inh	Rce1 inhib
Cc1ccc([C@H]2C[C@@H](O)[C@H](n3cc(-c4ccc(F)cc4)nn3)CN2Cc2cccs2)cc1	2	.	.	.	.	.
Cc1cnn(CCC(=O)NNC(=S)NCC(C)C)c1	3	1	9	94	-7	i
S=c1nc(C2COc3ccccc3O2)[nH][nH]1 (stereo unspecified)	-1	0	23	106	-7	i
CCOC(=O)CCCCCC(=O)Nc1ccc2c(c1)C(=O)N([C@@H](C)CO)C[C@H](C)[C@H](CN(C)C(=O)c1ccccc1)OCCCC[C@H](C)O2	-1	.	.	.	.	.
CCN(CC)S(=O)(=O)c1ccc(N2CCN(C)CC2)c(NC(=O)CN2C(=O)NC3(CCCCC3)C2=O)c1	0	.	.	.	.	.
Cc1ccc(NS(=O)(=O)c2cc(C(=O)O)ccc2Cl)cc1	0	1	-12	94	-12	i
c1ccc(CN2CCC3CC2c2cc(N4CCOCC4)ccc23)cc1 (stereo unspecified)	-1	.	.	.	.	.
CCOC(=O)c1cc2c(=O)[nH]ccc2nc1C	0	1	-25	109	19	+
Cn1cnc([N+](=O)[O-])c1S(=O)(=O)c1ccc(Cl)cc1	-2	2	.	.	80*	i
CSc1nc(-c2ccccc2)nc(N2CCN(C)CC2)c1C(C)=O	1	-1	43	106	34*	i
COc1ccc(CN(CC2CCCO2)S(=O)(=O)c2ccc(-n3cnnn3)c(OC)c2)cc1 (stereo unspecified)	19	0	8	98	-12	i
C=C(C)CSc1nc2sc3c(c2c(=O)n1-c1ccc(OC)cc1)CCN(C)C3	.	.	12	100	8	+
Cc1cc(C)c(OCC(=O)OCC(=O)NC2CCCCCCC2)c(C)c1	-2	.	16	91	3	i
O=C(CCl)NC1(C(=O)O)CCCC1	-2	.	.	.	.	.
CC(NC(=O)/C(C#N)=C/c1ccc([N+](=O)[O-])o1)c1ccccc1 (stereo unspecified)	94*	.	24	98	68*	i
Nc1nc2n[nH]nc2c(=O)[nH]1	1	.	18	83	.	+
CCC(=O)Nc1ccc(N2CCCCC2)cc1	3	0	7	113	40*	i
CN(Cc1cccc(F)c1)C(=O)C1CC(=O)N(Cc2ccco2)C1 (stereo unspecified)	-2	.	.	.	.	.
Nc1ccc2nc3c(=O)n(CCc4ccccc4)c(=O)[nH]c3nc2c1	51*	0	16	114	.	i
COC(=O)C[C@H]1C[C@H]2c3cc(NC(=O)Nc4ccc(C(F)(F)F)cc4)ccc3O[C@H]2[C@@H](CO)O1	2	.	.	.	.	.
COCCCNS(=O)(=O)c1ccc(S(=O)(=O)N2CCCC2)cc1	2	-1	7	90	38*	i
O=C(COC(=O)c1ccccc1Nc1ccccc1)NCc1ccccc1	4	1	11	91	19	i
CCCCCCn1c(=O)n2n(c1=O)C[C@]1(OC(=O)NC3CC3)CN(S(=O)(=O)c3ccc(C)cc3)C[C@]1(O)C2	1	.	.	.	.	.
COc1ccc(-c2cc(-c3ccc(O)cc3)nc(N)c2C#N)cc1	-1	.	28	96	4	i
C[C@@H]1CN([C@@H](C)CO)C(=O)CCCn2cc(nn2)CO[C@H]1CN(C)C(=O)Oc1ccccc1	-4	.	.	.	.	.
SMILES	V-ATPase pH	PERK inhibitor	NLRP3 yeast inh	CR mimetic SO	NALP1 inh	Rce1 inhib
NC(N)=Nc1ccc(N=C(N)N)cc1	0	1	.	96	40*	i
CC1(C)N=C(c2cccc(F)c2)C(=O)N1	20*	0	-1	95	8	i
CCN(CC)C(=O)C1=C(C)N(Cc2ccc(C(C)(C)C)cc2)C(=O)C(CC(=O)NCc2cccs2)C1 (stereo unspecified)	2	.	.	.	.	.
Cc1nn(C)c(C(=O)N/N=C/c2ccc(Br)cc2)c1Cl	4	0	22	61*	20	i
CC1(C)N=C(c2ccccc2)C(=O)N1	3	0	4	100	-4	.
Cn1c(N)c(C(=O)CSc2nnc(-c3ccccc3F)n2C2CC2)c(=O)n(C)c1=O	-1	1	12	89	34*	i
CC1(c2nnc(-c3cccc(Cl)c3)o2)CC(c2cccc(F)c2)=NO1 (stereo unspecified)	-14	.	15	.	.	+
CC(C)(C)NS(=O)(=O)c1cccc2nsnc12	.	3.7*	5	92	.	i
O=C(CSC1=NS(=O)(=O)c2ccccc21)Nc1ccccc1	2	2	6	68	64	i
COc1cccc(C2CC(=O)C3=C(C2)Nc2ccccc2N(C(=O)CCC(=O)O)C3c2ccc(F)cc2)c1 (stereo unspecified)	4	1	-3	101	.	+
O=c1cc2oc3cc(O)c(O)cc3c(-c3ccccc3O)c-2cc1O	-3	3.1*	.	.	1	.
C=CCn1c(SCC(=O)NC2CCCC2)nc2ccccc21	1	.	.	.	.	.
CC1NC(=O)c2cc3ccccc3cc2-n2c1nc1cc(Cl)ccc1c2=O (stereo unspecified)	1	.	.	.	.	.
CCCCn1c(N)c(N(CCOC)C(=O)CCS(=O)(=O)c2ccc(C)cc2)c(=O)[nH]c1=O	1	.	.	.	.	.
CC(C)c1onc(C(=O)N(C)Cc2ccccc2)c1[N+](=O)[O-]	7	0	12	103	53*	i
C[C@]12C=CC(=O)C=C1CCC1C2CC[C@@]2(C)C1CCC21OCCO1 (stereo partly specified)	-3	.	27	89	.	.
COc1ccccc1C(=O)NCCN1CCCC1	1	.	.	.	.	.
Cc1cc(OCC(=O)OC(C)C(=O)NC2CC2)c(C(C)C)cc1Cl (stereo unspecified)	0	.	.	.	.	.
O=C(NCCOc1ccccc1)c1ccccc1Cl	-2	.	10	101	22	i
O=C(/C=C/Nc1ccccc1F)c1cccs1	9	0	25	105	57*	i
COC(=O)c1sccc1NC(=O)CSc1nnnn1-c1ccccc1C	3	0	17	72	23	+
CCOC(=O)CSC1=NC(=O)/C(=C\c2ccc(Cl)cc2)S1	11*	2	38	90	17	i
CNc1cc(CSC)nc(SCc2ccc(Cl)cc2Cl)n1	0	0	41	91	33*	i
CN1C=C(C(F)(F)F)C=C/C1=C(\C#N)c1nnc2n1CCCCC2	-1	3.1*	5	121	-6	i
COCC(C)NC(=O)C1CC(=O)N(CCc2ccc(F)cc2)C1 (stereo unspecified)	-4	.	.	.	.	.
